Experimental findings from PubChem BioAssay (EPA / NIEHS) are described below.

The AC50 is the concentration giving half of the maximal activity seen.

“And” between values parts separate entries of the source, which are not always exact repeats. Identical values can stand only once. More than one record can exist for a structure, and the calls need not agree. The source made the active and inactive calls. Rule for the calls: active = hit-call score of the fitted dose curve at least 0.9, where 1 is the maximum; inactive = score below 0.9.

Chain of E-selectin (Homo sapiens) (P16581 whole entry, looked up): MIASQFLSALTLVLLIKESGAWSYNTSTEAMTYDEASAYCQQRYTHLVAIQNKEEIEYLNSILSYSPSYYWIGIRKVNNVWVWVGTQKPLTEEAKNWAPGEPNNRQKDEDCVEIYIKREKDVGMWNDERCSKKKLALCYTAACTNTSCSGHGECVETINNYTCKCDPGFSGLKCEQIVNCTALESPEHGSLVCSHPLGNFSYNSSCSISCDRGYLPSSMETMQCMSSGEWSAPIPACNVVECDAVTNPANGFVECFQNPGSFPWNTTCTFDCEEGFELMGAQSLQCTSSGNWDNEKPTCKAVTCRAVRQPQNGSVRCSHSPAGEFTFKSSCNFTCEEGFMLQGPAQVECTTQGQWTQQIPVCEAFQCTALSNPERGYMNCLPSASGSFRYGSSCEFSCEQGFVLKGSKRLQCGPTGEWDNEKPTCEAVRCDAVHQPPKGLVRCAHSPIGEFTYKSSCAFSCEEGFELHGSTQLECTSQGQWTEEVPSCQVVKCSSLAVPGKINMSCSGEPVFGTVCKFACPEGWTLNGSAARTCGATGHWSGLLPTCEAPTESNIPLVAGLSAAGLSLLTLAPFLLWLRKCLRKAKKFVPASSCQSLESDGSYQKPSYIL

Read-out in the test: E-selectin (Homo sapiens) (UniProt P16581)
Kind of test: BSK_LPS_Eselectin: BioMAP Diversity Plus: LPS Assay for Eselectin Biomarker Activity (AID 2283077). The settings on record: primary human HUVEC with PBMC; actives raise or lower the signal. The protocol:
BSK_LPS is a cell-based, multiplexed-readout assay that uses umbilical vein endothelium and peripheral blood mononuclear cells, a human vascular primary cell co-culture, with measurements taken at 24 hours after chemical dosing in a 96-well plate.BSK_LPS_Eselectin is an assay component measured in the BSK_LPS assay. It measures E-selectin antibody related to regulation of gene expression using ELISA technology.Data from the assay component BSK_LPS_Eselectin was analyzed into 1 assay endpoint. This assay endpoint, BSK_LPS_Eselectin, was analyzed with bidirectional fitting relative to DMSO as the negative control and baseline of activity. Using a type of binding reporter, gain or loss-of-signal activity can be used to understand changes in the signaling as they relate to the gene SELE. Furthermore, this assay endpoint can be referred to as a primary readout, because this assay has produced multiple assay endpoints where this one serves a signaling function. To generalize the intended target to other relatable targets, this assay endpoint is annotated to the cell adhesion molecules intended target family, where the subfamily is selectins.
The levels of cell surface (or secreted, indicated by the prefix "s") biomarker endpoints were measured by ELISA. Overt cytotoxicity to cells in confluent adherent cultures (all systems other than the BT system) was assessed by measuring total protein levels using sulforhodamine B (SRB) staining in parallel cultures at the time of biomarker measurements, indicated as SRB endpoints. For proliferation assays for adherent cell types, individual cell types are cultured at sub-confluence and relative cell numbers quantified by SRB staining at time points optimized for each system (48 h: 3C and CASM3C systems; 72 h: BT and HDF3CGF systems; 96 h: SAg system). SRB was performed by staining cells with 0.1% SRB after fixation with 10% TCA and reading wells at 560 nm.Viability and proliferation of PBMC (T cells) was quantified by Alamar Blue reduction for the SAg and BT systems. For PBMC viability (referred to as PBMC Cytotoxicity within the assay endpoint names), cells were plated (75,000/well in a 96-well plate) and then chemical samples added for 1 h before addition of activators, SEB and TSST-1 (20 ng/mL final concentration each). Cells were incubated for 90 h. Then, Alamar Blue (20 uL/well) (Invitrogen, Cat DAL1100) was added for 6 h, and the plates were read with a fluorescence microplate reader at 546/580 nm (excitation/emission). For PBMC proliferation, cells were plated and activated as above but incubated for only 16 h prior to addition of Alamar Blue. Plates were read after 6 h.
For `C=CCOCC(O)CCl` (configuration not stated), the result was inactive.

With `C/C=C\C/C=C/CCCCCCCCOC(C)=O`, the AC50 is 30.9 µM (active).

`C=CC(=O)OCC(Br)CBr` (configuration not stated): the AC50 is 20 µM (active).

Consider `C#CC1(O)CC[C@H]2[C@@H]3CCC4=CCCC[C@@H]4[C@H]3CC[C@@]21C` (some centres not stated), for which the AC50 was 30.3 µM (active).

For the compound `CCCCC/C=C\C/C=C\CCCCCCCC(=O)OC`, the half-maximal activity concentration (AC50) was 36.5 µM (active).

Turning to `CCCCCCCCc1ccc(Nc2ccc(CCCCCCCC)cc2)cc1`, the result was inactive.

`CCOC(=O)c1ccccc1C(=C1C=C(Br)C(=O)C(Br)=C1)c1cc(Br)c(O)c(Br)c1`: the concentration at half-maximal activity (AC50) was 21.2 µM (active) and 21.8 µM (active).

Consider `c1ccc(-c2ccccn2)nc1`, for which the outcome was inactive.

For the compound `O=c1c2ccccc2oc2ccccc12`, the outcome was inactive.

With `O=C(c1ccc(O)cc1)c1ccc(O)cc1O`, the outcome was inactive.

`c1ccc2c(c1)ccc1cc3c(ccc4ccccc43)cc12`: the result was inactive.

With `CO[Si](OC)(OC)c1ccccc1`, the result was inactive.

With `CN1C(=O)N(C)C(O)C1O` (configuration not stated), the result was inactive.

As to `CC(C)(c1cc(Br)c(OCCO)c(Br)c1)c1cc(Br)c(OCCO)c(Br)c1`, the outcome was inactive.

For `Nc1ccc(N)c(Cl)c1`, the half-maximal activity concentration (AC50) was 13.9 µM (active) and the result was inactive.

As for `O=C(Nc1ccccc1SSc1ccccc1NC(=O)c1ccccc1)c1ccccc1`, the result was inactive.

In the case of `N#[N+]c1ccc2c(S(=O)(=O)[O-])cccc2c1O`, the result was inactive.

Take `c1ccc2c(c1)ccc1ncccc12`: the result was inactive.

As to `CCO[Si](C)(OCC)OCC`, the outcome was inactive.

With `CCOc1nc(F)cc2nc(S(=O)(=O)Nc3c(Cl)cccc3C(=O)OC)nn12`, the result was inactive.

Consider `S=C(NC1CCCCC1)NC1CCCCC1`, for which the result was inactive.

Turning to `COc1ccc2nc(N)sc2c1`, the outcome was inactive.

As for `CCCCCCCCCCCCCCCC[N+](C)(C)CC`, the AC50 was 5.7 µM (active).

As to `C=C[Si](OC(C)=O)(OC(C)=O)OC(C)=O`, the result was inactive.

With `CC1OC1C1CCC2(C)OC2C1` (configuration not stated), the outcome was inactive.

In the case of `O=Nc1ccc(O)cc1`, the result was inactive.

As for `C=CC=CC=CCCCCC`, the result was inactive.

Regarding `C=CCOc1c(Br)cc(Br)cc1Br`, the result was inactive.

`CC(C)C(=O)C(C)C`: the outcome was inactive.

With `CCCCC(CC)COC(=O)c1ccccc1O` (configuration not stated), the outcome was inactive.

Take `CCO[Si](CCCN=C=O)(OCC)OCC`: the result was inactive.

For the compound `O=C(Cl)c1cc(C(=O)Cl)cc(C(=O)Cl)c1`, the half-maximal activity concentration (AC50) was 31.2 µM (active).

`CCCCC(CC)COCC1CO1` (configuration not stated): the result was inactive.

For the compound `COCc1c(C(C)C)nc(C(C)C)c(/C=C/[C@@H](O)C[C@@H](O)CC(=O)O)c1-c1ccc(F)cc1`, the result was inactive.

Take `O=C1CCCN1CCO`: the result was inactive.

For the compound `CCCCNc1ccc(NCCCC)c2c1C(=O)c1ccccc1C2=O`, the outcome was inactive.
